Results published in paper PMC4336329 (PLoS ONE, 2015).
Hit rate of the full screen: of about 310,000 compounds, about 2,200 (0.71%) showed an effect of 50% or more. Effects have a minus sign here. For the sample, strong results were picked, then their nearest neighbours and some compounds at random.

biological target: human ether-à-go-go-related gene (hERG) potassium channel (human, UniProt Q12809); test: primary screen, population patch clamp on CHO cells stably expressing hERG; higher = less effect of the substance
Sequence (Q12809 whole entry, looked up): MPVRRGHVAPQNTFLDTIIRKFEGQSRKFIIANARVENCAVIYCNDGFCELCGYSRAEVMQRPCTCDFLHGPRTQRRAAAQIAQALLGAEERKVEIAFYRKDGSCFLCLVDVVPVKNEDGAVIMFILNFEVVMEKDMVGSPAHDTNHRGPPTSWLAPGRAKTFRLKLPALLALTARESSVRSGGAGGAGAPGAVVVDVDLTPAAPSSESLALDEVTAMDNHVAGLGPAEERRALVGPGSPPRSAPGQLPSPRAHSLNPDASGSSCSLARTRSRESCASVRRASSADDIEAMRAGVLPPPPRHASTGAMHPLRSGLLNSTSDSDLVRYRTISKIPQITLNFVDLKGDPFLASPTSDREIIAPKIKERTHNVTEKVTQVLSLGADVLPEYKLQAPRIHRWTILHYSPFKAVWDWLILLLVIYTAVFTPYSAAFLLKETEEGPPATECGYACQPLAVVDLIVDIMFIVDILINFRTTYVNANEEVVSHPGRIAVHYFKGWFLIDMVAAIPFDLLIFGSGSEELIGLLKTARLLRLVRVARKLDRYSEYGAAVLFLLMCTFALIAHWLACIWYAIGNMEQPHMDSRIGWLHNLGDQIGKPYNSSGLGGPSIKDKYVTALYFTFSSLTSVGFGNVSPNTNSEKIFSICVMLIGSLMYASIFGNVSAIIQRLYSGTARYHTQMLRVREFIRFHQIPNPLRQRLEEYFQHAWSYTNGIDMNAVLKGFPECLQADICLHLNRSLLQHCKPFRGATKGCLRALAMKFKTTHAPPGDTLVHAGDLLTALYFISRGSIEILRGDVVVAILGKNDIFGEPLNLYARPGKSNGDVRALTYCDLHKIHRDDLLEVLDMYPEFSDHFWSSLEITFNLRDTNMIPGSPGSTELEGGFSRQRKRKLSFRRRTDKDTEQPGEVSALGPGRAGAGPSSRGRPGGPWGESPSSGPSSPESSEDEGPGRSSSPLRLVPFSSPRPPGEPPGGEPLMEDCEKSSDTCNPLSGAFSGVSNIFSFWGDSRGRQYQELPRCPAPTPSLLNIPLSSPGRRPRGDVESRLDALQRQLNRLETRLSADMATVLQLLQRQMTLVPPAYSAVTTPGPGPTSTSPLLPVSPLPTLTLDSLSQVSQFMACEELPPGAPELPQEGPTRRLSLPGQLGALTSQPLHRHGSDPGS

Question: `CC(C)COC(=O)NC1c2ccccc2Oc2ccccc21` was tested. Which “hERG current change (%, negative = inhibition) at 1uM” value did it give?
Answer: -2.38%

Question: How did the “hERG current change (%, negative = inhibition) at 1uM” value turn out when `O=C(CN1CCN(Cc2ccc3c(c2)OCO3)CC1)Nc1ccc(N2CCOCC2)cc1` was run?
Answer: 8.8%

Question: Which “hERG current change (%, negative = inhibition) at 1uM” value does the source give for `CCOc1ccc(-c2cc(C(=O)O)c3ccccc3n2)cc1` here?
Answer: 7.66%

Question: How did the “hERG current change (%, negative = inhibition) at 1uM” value turn out when `COc1ccc(CNC2CCN(Cc3ccccc3)CC2)cc1` was run?
Answer: -3.31%

Question: For `Cl.Clc1ccc(OCCCCN2CCc3ccccc3C2)cc1`, which “hERG current change (%, negative = inhibition) at 1uM” value is on record?
Answer: -8.64%

Question: How did the “hERG current change (%, negative = inhibition) at 1uM” value turn out when `CCCc1cc(=O)[nH]c(SCC(=O)N(C)C2CCCCC2)n1` was run?
Answer: 13.3%

Question: With `O=C(/C=C/c1ccccc1)N(c1ccccn1)C1CCCCC1` as the compound, how does the “hERG current change (%, negative = inhibition) at 1uM” value read?
Answer: 3.14%

Question: `CC12CC3CC(C)(C1)CC(C(=O)NNC(=O)c1ccncc1)(C3)C2` was tested. Which “hERG current change (%, negative = inhibition) at 1uM” value did it give?
Answer: -7.13%

Question: Which “hERG current change (%, negative = inhibition) at 1uM” value does the source give for `CCOC(=O)C1CCN(C(=O)CCc2c(C)nc3cc(-c4ccccc4)nn3c2C)CC1` here?
Answer: -62%

Question: With `CC(c1ccco1)N(C(=O)COc1ccccc1[N+](=O)[O-])c1ccccn1` (centres unmarked) as the compound, how does the “hERG current change (%, negative = inhibition) at 1uM” value read?
Answer: 0.845%

Question: Which “hERG current change (%, negative = inhibition) at 1uM” value does the source give for `CCCCCCCC(=O)Nc1ccc(C(=O)N/N=C/c2cccc([N+](=O)[O-])c2)cc1` here?
Answer: 12.6%

Question: For `COc1ccc(N2CCN(CCOc3ccc4c(C)cc(=O)oc4c3)CC2)cc1`, which “hERG current change (%, negative = inhibition) at 1uM” value is on record?
Answer: -37.8%

Question: Which “hERG current change (%, negative = inhibition) at 1uM” value does the source give for `C(=C\c1ccccc1)/CSc1nnc(-c2ccccc2)n1Cc1ccco1` here?
Answer: -45.4%

Question: `Cl.NS(=O)(=O)c1ccc(CCNCc2ccccc2OCc2ccc(F)cc2)cc1` was tested. Which “hERG current change (%, negative = inhibition) at 1uM” value did it give?
Answer: -21.5%

Question: How did the “hERG current change (%, negative = inhibition) at 1uM” value turn out when `O=C(Nc1ccccc1N1CCN(C(=O)c2ccc(Cl)cc2)CC1)c1cccc(F)c1` was run?
Answer: -81.2%

Question: With `O=C(Cc1ccc(Cl)cc1)NCC(=O)N1CCCCCC1` as the compound, how does the “hERG current change (%, negative = inhibition) at 1uM” value read?
Answer: 4.89%

Question: `Cc1ccc(CCNC(=O)C2CCN(S(=O)(=O)N3CCC4(CC3)OCCO4)CC2)cc1` was tested. Which “hERG current change (%, negative = inhibition) at 1uM” value did it give?
Answer: 9.02%

Question: How did the “hERG current change (%, negative = inhibition) at 1uM” value turn out when `O=C1N(Cc2cccnc2)C[C@@H]2C[C@@H](c3cccc(Oc4ccccc4)c3)N3CCC[C@@]123` was run?
Answer: -4.79%

Question: Which “hERG current change (%, negative = inhibition) at 1uM” value does the source give for `Cc1nn(CC(=O)N2CCOCC2)c(=O)c2nn(-c3ccccc3)c(C)c12` here?
Answer: 16.5%

Question: For `CCOc1ccc(Nc2nc(Cc3nnc(SCC(=O)NC4CCCCC4)n3C)cs2)cc1`, which “hERG current change (%, negative = inhibition) at 1uM” value is on record?
Answer: -7.35%

Question: For `Cc1cccc(NC(=O)CN2CCN(C(=O)C3CCC3)CC2)c1C`, which “hERG current change (%, negative = inhibition) at 1uM” value is on record?
Answer: -7.56%

Question: How did the “hERG current change (%, negative = inhibition) at 1uM” value turn out when `Cc1ccc(N(CC(=O)NCc2cccnc2)S(C)(=O)=O)cc1C` was run?
Answer: 12.4%

Question: For `CCc1ccc(NC(=O)Nc2cc(C(=O)NCC3CCCO3)ccc2N2CC3CC(C2)c2cccc(=O)n2C3)cc1` (centres unmarked), which “hERG current change (%, negative = inhibition) at 1uM” value is on record?
Answer: 11.3%

Question: For `Cc1c(Cl)c([N+](=O)[O-])nn1CCCC(=O)Nc1cc(Cl)ccc1Cl`, which “hERG current change (%, negative = inhibition) at 1uM” value is on record?
Answer: -10.9%

Question: Which “hERG current change (%, negative = inhibition) at 1uM” value does the source give for `N=c1c(C(=O)NCCc2ccccc2)cc2c(=O)n3ccccc3nc2n1CC1CCCO1` (centres unmarked) here?
Answer: -93.8%

Question: `CCOC(=O)CON1C(=O)C(C)(C)N(OCC(=O)OCC)C(=O)C1(C)C` was tested. Which “hERG current change (%, negative = inhibition) at 1uM” value did it give?
Answer: 15.7%

Question: For `CCCNC(=O)CCC(NS(=O)(=O)c1ccc(C)cc1)C(=O)NCCC` (centres unmarked), which “hERG current change (%, negative = inhibition) at 1uM” value is on record?
Answer: 7.66%

Question: How did the “hERG current change (%, negative = inhibition) at 1uM” value turn out when `Cc1ccccc1CN1C2=NCCCN2c2ccccc21.Cl` was run?
Answer: -27.3%

Question: `CN1C[C@@H]2C[C@@H](c3cccn3-c3nccs3)N3CCC[C@@]23C1=O` was tested. Which “hERG current change (%, negative = inhibition) at 1uM” value did it give?
Answer: 1.26%

Question: For `COc1ccc(NC(=O)CN2CCN(Cc3ccc4c(c3)OCO4)CC2)cc1OC.O=C(O)C(=O)O`, which “hERG current change (%, negative = inhibition) at 1uM” value is on record?
Answer: 4.15%

Question: How did the “hERG current change (%, negative = inhibition) at 1uM” value turn out when `COC(=O)c1ccc(NC(=O)CCN2CCOCC2)cc1` was run?
Answer: 6.71%

Question: For `COc1ccc(F)cc1C(=O)C1CCCN(Cc2cccn2-c2ccccn2)C1` (centres unmarked), which “hERG current change (%, negative = inhibition) at 1uM” value is on record?
Answer: -89.9%

Question: For `CCOC(=O)/C(C#N)=C\c1c(C)cc(C)c(COC(C)=O)c1C`, which “hERG current change (%, negative = inhibition) at 1uM” value is on record?
Answer: 15.6%

Question: Which “hERG current change (%, negative = inhibition) at 1uM” value does the source give for `COc1ccc(NC(=O)C/C(C)=N/NC(=O)C(=O)NC2CCCCC2)c(OC)c1` here?
Answer: -3.65%

Question: `N#Cc1ccc(OCC(O)CN2CCN(C(c3ccccc3)c3ccccc3)CC2)cc1` (centres unmarked) was tested. Which “hERG current change (%, negative = inhibition) at 1uM” value did it give?
Answer: -69.5%

Question: Which “hERG current change (%, negative = inhibition) at 1uM” value does the source give for `CCOc1ccc(C2=CSC3=NCCN23)cc1[N+](=O)[O-]` here?
Answer: -61%

Question: `Cc1nn(-c2cccc(Cl)c2)c2c1C(c1ccncc1)C(C#N)=C(N)O2` (centres unmarked) was tested. Which “hERG current change (%, negative = inhibition) at 1uM” value did it give?
Answer: 5.94%

Question: Which “hERG current change (%, negative = inhibition) at 1uM” value does the source give for `C/C(=N\NC(=O)c1ccccc1)c1ccc(-n2ccnc2)cc1` here?
Answer: 8.54%

Question: With `O=C(Nc1ccnn1C1CCN(C2CCCC2)CC1)c1ccccc1` as the compound, how does the “hERG current change (%, negative = inhibition) at 1uM” value read?
Answer: 13.3%

Question: For `Cl.Oc1ccc(CCNc2c3ccccc3nc3ccccc23)cc1O`, which “hERG current change (%, negative = inhibition) at 1uM” value is on record?
Answer: -3.93%

Question: `COc1ccc(C2NC(=O)c3ccccc3O2)cc1OC` (centres unmarked) was tested. Which “hERG current change (%, negative = inhibition) at 1uM” value did it give?
Answer: 8.88%

Question: Which “hERG current change (%, negative = inhibition) at 1uM” value does the source give for `COc1cccc(C2CNC3(CCCC(C)C3)c3[nH]c4ccccc4c32)c1OC.Cl` (centres unmarked) here?
Answer: 8.05%

Question: Which “hERG current change (%, negative = inhibition) at 1uM” value does the source give for `O=C(/C=C/c1ccc(Cl)cc1)N1CCN(c2ccc([N+](=O)[O-])c(N3CCOCC3)c2)CC1` here?
Answer: -11.1%

Question: How did the “hERG current change (%, negative = inhibition) at 1uM” value turn out when `O=C(CCC(=O)N1CCOc2ccc(Cl)cc21)NCCCN1CCN(c2ccccc2F)CC1` was run?
Answer: -22.2%

Question: For `CCOc1ccc(CN2CCN(CC3CC3)CC2CCO)cc1` (centres unmarked), which “hERG current change (%, negative = inhibition) at 1uM” value is on record?
Answer: -20.7%

Question: For `O=C(O)c1cncc(Br)c1`, which “hERG current change (%, negative = inhibition) at 1uM” value is on record?
Answer: 8.7%

Question: For `O=C(O)CCCCCCCCCCCc1ccccc1`, which “hERG current change (%, negative = inhibition) at 1uM” value is on record?
Answer: 12.7%

Question: Which “hERG current change (%, negative = inhibition) at 1uM” value does the source give for `CCN(CC)CCCN(C(=O)Cn1nnc(-c2ccc(OC)c(OC)c2)n1)C(C(=O)NC(C)(C)C)c1ccc(F)cc1` (centres unmarked) here?
Answer: -25.2%

Question: For `CCC1CCC(N2CCN(c3ccc([N+](=O)[O-])cc3)CC2)CC1` (centres unmarked), which “hERG current change (%, negative = inhibition) at 1uM” value is on record?
Answer: -74.5%

Question: Which “hERG current change (%, negative = inhibition) at 1uM” value does the source give for `O=C(Cc1ccc(NS(=O)(=O)c2cccc(C(F)(F)F)c2)cc1)NCCN1CCOCC1` here?
Answer: 5.88%

Question: `CC[C@]12CCCN3CCc4c(n(c5ccccc45)[C@](O)(C(=O)OC)C1)[C@@H]32` was tested. Which “hERG current change (%, negative = inhibition) at 1uM” value did it give?
Answer: -69.4%

Question: How did the “hERG current change (%, negative = inhibition) at 1uM” value turn out when `Cc1cc(C(=O)NC2CCCc3c2cnn3-c2ccc(C(C)(C)C)cc2)nn1C` (centres unmarked) was run?
Answer: 16.5%

Question: Which “hERG current change (%, negative = inhibition) at 1uM” value does the source give for `CCOc1ccc(NC(=O)C(=O)NCCN2CCN(S(=O)(=O)c3ccc(C)cc3)CC2)cc1` here?
Answer: 11.6%

Question: Which “hERG current change (%, negative = inhibition) at 1uM” value does the source give for `O=C(CSCc1cccc(CSCC(=O)Nc2ccc3ccccc3c2)n1)Nc1ccc2ccccc2c1` here?
Answer: 8.91%

Question: Which “hERG current change (%, negative = inhibition) at 1uM” value does the source give for `O=C(CCCN1CCC(O)(c2ccc(Br)cc2)CC1)c1ccc(F)cc1` here?
Answer: -75.7%

Question: For `CCN(CC)CCOC(=O)C(Cc1cccc2ccccc12)CC1CCCO1.O=C(O)C(=O)O` (centres unmarked), which “hERG current change (%, negative = inhibition) at 1uM” value is on record?
Answer: -20.2%
